# Residue numbers refer to the chain shown, from its start.
# What was measured:
# Assay in all cases: PBM; 200 nM protein, PBS
# Settings in all cases: dsDNA, one strand shown
# NKX2-5 [1] = target: NKX2-5 (Homo sapiens, UniProt P52952 125-210, R139K)
# NKX2-4 [2] = target: T1, NKX2-4 (Homo sapiens, UniProt Q9H2Z4 175-261, P217L)
# T1 sequence: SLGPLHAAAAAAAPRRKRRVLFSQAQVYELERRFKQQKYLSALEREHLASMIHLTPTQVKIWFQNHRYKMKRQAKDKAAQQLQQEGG
# NKX2-4 [3] = target: T2, NKX2-4 (Homo sapiens, UniProt Q9H2Z4 175-261, T231S)
# T2 sequence: T1 sequence with L43P, T57S
# NKX2-4 [4] = target: T3, NKX2-4 (Homo sapiens, UniProt Q9H2Z4 175-261)
# T3 sequence: T1 sequence with L43P
# NKX2-4 [5] = target: T4, NKX2-4 (Homo sapiens, UniProt Q9H2Z4 175-261, R246Q)
# T4 sequence: T1 sequence with L43P, R72Q
# NKX3-2 [6] = target: NKX3-2 (Homo sapiens, UniProt P78367 192-278, P234S)
# NKX2-5 [7] = target: NKX2-5 (Homo sapiens, UniProt P52952 125-210)
# NKX3-2 [8] = target: NKX3-2 (Homo sapiens, UniProt P78367 192-278)
# NKX2-6 [9] = target: T5, NKX2-6 (Homo sapiens, UniProt A6NCS4 118-204, R150C)
# T5 sequence: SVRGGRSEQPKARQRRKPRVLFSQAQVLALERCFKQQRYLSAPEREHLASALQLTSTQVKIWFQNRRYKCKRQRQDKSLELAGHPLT
# NKX2-6 [10] = target: T6, NKX2-6 (Homo sapiens, UniProt A6NCS4 118-204)
# T6 sequence: T5 sequence with C33R
# NKX2-6 [11] = target: T7, NKX2-6 (Homo sapiens, UniProt A6NCS4 118-204, F151L)
# T7 sequence: T5 sequence with C33R, F34L
# HOXB4 [12] = target: HOXB4 (Homo sapiens, UniProt P17483 148-234)
# SHOX = SHOX (Homo sapiens, UniProt O15266 103-189)
# VENTX [13] = target: T8, VENTX (Homo sapiens, UniProt O95231 78-163, R121Q)
# T8 sequence: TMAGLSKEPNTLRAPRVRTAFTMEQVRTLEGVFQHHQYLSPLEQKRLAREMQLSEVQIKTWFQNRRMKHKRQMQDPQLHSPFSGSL
# VENTX [14] = target: T9, VENTX (Homo sapiens, UniProt O95231 78-163)
# T9 sequence: T8 sequence with Q44R
# VENTX [15] = target: T10, VENTX (Homo sapiens, UniProt O95231 78-163, Y115F)
# T10 sequence: T8 sequence with Y38F, Q44R
# HOXB4 [16] = target: HOXB4 (Homo sapiens, UniProt P17483 148-234, V174I)
# ALX1 [17] = target: ALX1 (Homo sapiens, UniProt Q15699 118-204, L144V)
# ALX1 [18] = target: ALX1 (Homo sapiens, UniProt Q15699 118-204, L144R)
# ALX1 [19] = target: ALX1 (Homo sapiens, UniProt Q15699 118-204)
# Chain of ALX1 (Homo sapiens, UniProt Q15699 118-204) (Q15699 118-204): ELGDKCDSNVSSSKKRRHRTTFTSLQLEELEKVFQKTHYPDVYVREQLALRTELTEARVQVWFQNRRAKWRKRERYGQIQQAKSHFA
# Chain of NKX2-5 (Homo sapiens, UniProt P52952 125-210, R139K) (P52952 125-210 R139K): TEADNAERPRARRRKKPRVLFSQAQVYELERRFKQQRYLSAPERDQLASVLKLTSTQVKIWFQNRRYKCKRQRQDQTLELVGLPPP
# Chain of NKX2-5 (Homo sapiens, UniProt P52952 125-210) (P52952 125-210): as the sequence (P52952 125-210 R139K) above, with K15R counted along it
# Chain of NKX3-2 (Homo sapiens, UniProt P78367 192-278) (P78367 192-278): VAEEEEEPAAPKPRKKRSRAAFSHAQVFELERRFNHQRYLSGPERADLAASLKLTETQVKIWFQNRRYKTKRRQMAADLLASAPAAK
# Chain of NKX3-2 (Homo sapiens, UniProt P78367 192-278, P234S) (P78367 192-278 P234S): as the sequence (P78367 192-278) above, with P43S counted along it
# Chain of HOXB4 (Homo sapiens, UniProt P17483 148-234, V174I) (P17483 148-234 V174I): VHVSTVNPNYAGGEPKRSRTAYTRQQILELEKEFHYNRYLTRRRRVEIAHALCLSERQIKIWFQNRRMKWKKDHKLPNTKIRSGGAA
# Chain of HOXB4 (Homo sapiens, UniProt P17483 148-234) (P17483 148-234): as the sequence (P17483 148-234 V174I) above, with I27V counted along it
# Chain of ALX1 (Homo sapiens, UniProt Q15699 118-204, L144R) (Q15699 118-204 L144R): as the sequence (Q15699 118-204) above, with L27R counted along it
# Chain of ALX1 (Homo sapiens, UniProt Q15699 118-204, L144V) (Q15699 118-204 L144V): as the sequence (Q15699 118-204) above, with L27V counted along it
# Chain of SHOX (O15266 103-189): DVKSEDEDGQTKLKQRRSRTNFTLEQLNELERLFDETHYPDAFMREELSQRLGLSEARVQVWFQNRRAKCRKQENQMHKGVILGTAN
sequence,measurement,setting,value
CCGGAGCC,binding signal,NKX2-5 [1],"8.82 upbm affinity estimate (log intensity, higher = more binding, comparable within an allelic series)"
same,binding signal,NKX2-4 [2],"9.74 upbm affinity estimate (log intensity, higher = more binding, comparable within an allelic series)"
same,binding signal,NKX2-4 [3],"9.52 upbm affinity estimate (log intensity, higher = more binding, comparable within an allelic series)"
same,binding signal,NKX2-4 [4],"9.71 upbm affinity estimate (log intensity, higher = more binding, comparable within an allelic series)"
same,binding signal,NKX2-4 [5],"9.5 upbm affinity estimate (log intensity, higher = more binding, comparable within an allelic series)"
same,binding signal,NKX3-2 [6],"10.4 upbm affinity estimate (log intensity, higher = more binding, comparable within an allelic series)"
same,binding signal,NKX2-5 [7],"8.87 upbm affinity estimate (log intensity, higher = more binding, comparable within an allelic series)"
same,binding signal,NKX3-2 [8],"10.4 upbm affinity estimate (log intensity, higher = more binding, comparable within an allelic series)"
ACTTAAGT,binding signal,NKX2-5 [1],"12.8 upbm affinity estimate (log intensity, higher = more binding, comparable within an allelic series)"
same,binding signal,NKX2-4 [2],"12.5 upbm affinity estimate (log intensity, higher = more binding, comparable within an allelic series)"
same,binding signal,NKX2-4 [3],"12.9 upbm affinity estimate (log intensity, higher = more binding, comparable within an allelic series)"
same,binding signal,NKX2-4 [4],"12.4 upbm affinity estimate (log intensity, higher = more binding, comparable within an allelic series)"
same,binding signal,NKX2-6 [9],"11.8 upbm affinity estimate (log intensity, higher = more binding, comparable within an allelic series)"
same,binding signal,NKX2-6 [10],"13.7 upbm affinity estimate (log intensity, higher = more binding, comparable within an allelic series)"
same,binding signal,NKX2-4 [5],"13 upbm affinity estimate (log intensity, higher = more binding, comparable within an allelic series)"
same,binding signal,NKX2-6 [11],"11.2 upbm affinity estimate (log intensity, higher = more binding, comparable within an allelic series)"
same,binding signal,NKX3-2 [6],"12.6 upbm affinity estimate (log intensity, higher = more binding, comparable within an allelic series)"
same,binding signal,NKX2-5 [7],"12.9 upbm affinity estimate (log intensity, higher = more binding, comparable within an allelic series)"
same,binding signal,NKX3-2 [8],"12.7 upbm affinity estimate (log intensity, higher = more binding, comparable within an allelic series)"
CTAATTGC,binding signal,NKX2-5 [1],"10.9 upbm affinity estimate (log intensity, higher = more binding, comparable within an allelic series)"
same,binding signal,HOXB4 [12],"12.9 upbm affinity estimate (log intensity, higher = more binding, comparable within an allelic series)"
same,binding signal,SHOX,"11.8 upbm affinity estimate (log intensity, higher = more binding, comparable within an allelic series)"
same,binding signal,VENTX [13],"12.3 upbm affinity estimate (log intensity, higher = more binding, comparable within an allelic series)"
same,binding signal,VENTX [14],"12.7 upbm affinity estimate (log intensity, higher = more binding, comparable within an allelic series)"
same,binding signal,VENTX [15],"12 upbm affinity estimate (log intensity, higher = more binding, comparable within an allelic series)"
same,binding signal,HOXB4 [16],"13.7 upbm affinity estimate (log intensity, higher = more binding, comparable within an allelic series)"
same,binding signal,ALX1 [17],"11.5 upbm affinity estimate (log intensity, higher = more binding, comparable within an allelic series)"
same,binding signal,ALX1 [18],"11 upbm affinity estimate (log intensity, higher = more binding, comparable within an allelic series)"
same,binding signal,ALX1 [19],"12.2 upbm affinity estimate (log intensity, higher = more binding, comparable within an allelic series)"
same,binding signal,NKX2-5 [7],"11.1 upbm affinity estimate (log intensity, higher = more binding, comparable within an allelic series)"
AATAAGTG,binding signal,NKX2-5 [1],"12.4 upbm affinity estimate (log intensity, higher = more binding, comparable within an allelic series)"
same,binding signal,NKX2-4 [2],"12.4 upbm affinity estimate (log intensity, higher = more binding, comparable within an allelic series)"
same,binding signal,NKX2-4 [3],"12.8 upbm affinity estimate (log intensity, higher = more binding, comparable within an allelic series)"
same,binding signal,NKX2-4 [4],"12.3 upbm affinity estimate (log intensity, higher = more binding, comparable within an allelic series)"
same,binding signal,NKX2-6 [9],"11.8 upbm affinity estimate (log intensity, higher = more binding, comparable within an allelic series)"
same,binding signal,NKX2-6 [10],"13.3 upbm affinity estimate (log intensity, higher = more binding, comparable within an allelic series)"
same,binding signal,NKX2-4 [5],"12.9 upbm affinity estimate (log intensity, higher = more binding, comparable within an allelic series)"
same,binding signal,NKX2-6 [11],"10.7 upbm affinity estimate (log intensity, higher = more binding, comparable within an allelic series)"
same,binding signal,NKX2-5 [7],"12.4 upbm affinity estimate (log intensity, higher = more binding, comparable within an allelic series)"
CCACTTCA,binding signal,NKX2-5 [1],"12.9 upbm affinity estimate (log intensity, higher = more binding, comparable within an allelic series)"
same,binding signal,NKX2-4 [2],"12.9 upbm affinity estimate (log intensity, higher = more binding, comparable within an allelic series)"
same,binding signal,NKX2-4 [3],"13.2 upbm affinity estimate (log intensity, higher = more binding, comparable within an allelic series)"
same,binding signal,NKX2-4 [4],"12.7 upbm affinity estimate (log intensity, higher = more binding, comparable within an allelic series)"
same,binding signal,NKX2-6 [9],"12 upbm affinity estimate (log intensity, higher = more binding, comparable within an allelic series)"
same,binding signal,NKX2-6 [10],"13.7 upbm affinity estimate (log intensity, higher = more binding, comparable within an allelic series)"
same,binding signal,NKX2-4 [5],"13.4 upbm affinity estimate (log intensity, higher = more binding, comparable within an allelic series)"
same,binding signal,NKX2-6 [11],"11 upbm affinity estimate (log intensity, higher = more binding, comparable within an allelic series)"
same,binding signal,NKX3-2 [6],"12.8 upbm affinity estimate (log intensity, higher = more binding, comparable within an allelic series)"
same,binding signal,NKX2-5 [7],"12.9 upbm affinity estimate (log intensity, higher = more binding, comparable within an allelic series)"
same,binding signal,NKX3-2 [8],"12.8 upbm affinity estimate (log intensity, higher = more binding, comparable within an allelic series)"
CCAGCGCG,binding signal,NKX2-5 [1],"8.57 upbm affinity estimate (log intensity, higher = more binding, comparable within an allelic series)"
same,binding signal,NKX2-5 [7],"8.52 upbm affinity estimate (log intensity, higher = more binding, comparable within an allelic series)"
GTACTTAA,binding signal,NKX2-5 [1],"13.1 upbm affinity estimate (log intensity, higher = more binding, comparable within an allelic series)"
same,binding signal,NKX2-4 [2],"12.8 upbm affinity estimate (log intensity, higher = more binding, comparable within an allelic series)"
same,binding signal,NKX2-4 [3],"13.2 upbm affinity estimate (log intensity, higher = more binding, comparable within an allelic series)"
same,binding signal,NKX2-4 [4],"12.6 upbm affinity estimate (log intensity, higher = more binding, comparable within an allelic series)"
same,binding signal,NKX2-6 [9],"12 upbm affinity estimate (log intensity, higher = more binding, comparable within an allelic series)"
same,binding signal,NKX2-6 [10],"13.9 upbm affinity estimate (log intensity, higher = more binding, comparable within an allelic series)"
same,binding signal,NKX2-4 [5],"13.3 upbm affinity estimate (log intensity, higher = more binding, comparable within an allelic series)"
same,binding signal,NKX2-6 [11],"11.2 upbm affinity estimate (log intensity, higher = more binding, comparable within an allelic series)"
same,binding signal,NKX3-2 [6],"12.7 upbm affinity estimate (log intensity, higher = more binding, comparable within an allelic series)"
same,binding signal,NKX2-5 [7],"12.9 upbm affinity estimate (log intensity, higher = more binding, comparable within an allelic series)"
same,binding signal,NKX3-2 [8],"12.8 upbm affinity estimate (log intensity, higher = more binding, comparable within an allelic series)"
ACGGCTGG,binding signal,NKX2-5 [1],"8.82 upbm affinity estimate (log intensity, higher = more binding, comparable within an allelic series)"
same,binding signal,HOXB4 [12],"7.57 upbm affinity estimate (log intensity, higher = more binding, comparable within an allelic series)"
same,binding signal,HOXB4 [16],"7.93 upbm affinity estimate (log intensity, higher = more binding, comparable within an allelic series)"
same,binding signal,NKX2-5 [7],"8.82 upbm affinity estimate (log intensity, higher = more binding, comparable within an allelic series)"

# Source: publication PMC11006913
